Results on nine compounds are retold here after PubChem BioAssay (NCI).

Molecules are shown by their SMILES. Compounds without any hit were thinned out: in the full panel of roughly 83,000, 20% have a hit.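 For each line, cells grew in 96-well plates with the test compound present at a single concentration for 48 hours.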 A number with no mark means an inactive call. Activity calls are given as the source filed them. How the source made its calls: active means growth percent below 10; inactive means the rest.

Common to all, as to assay: NCI-60 one-dose screen, 48 h (100 = growth as untreated, 0 = no growth, -100 = all killed)
One assay concerns HCT-15 colon. The settings on record: 10 µM unless noted.
The next assay concerns HT29 colon. To be noted: 10 µM unless noted.
A further assay has as its system SNB-75 CNS. The settings on record: 10 µM unless noted.
For another assay, the system named is SNB-19 CNS. The settings on record: 10 µM unless noted.
A further assay concerns U251 CNS. To be noted: 10 µM unless noted.
The next assay has as its system PC-3 prostate. To be noted: 10 µM unless noted.
For another assay, the system named is SK-MEL-5 melanoma. The settings on record: 10 µM unless noted.
Another assay deals with LOX IMVI melanoma. The settings on record: 10 µM unless noted.
The subject of another assay is SK-MEL-28 melanoma. The settings on record: 10 µM unless noted.
The next assay deals with SK-MEL-2 melanoma. To be noted: 10 µM unless noted.
Another assay has as its system EKVX NSCLC. To be noted: 10 µM unless noted.
The subject of another assay is SN12C renal. To be noted: 10 µM unless noted.
A further assay concerns UO-31 renal. The settings on record: 10 µM unless noted.
A further assay concerns TK-10 renal. To be noted: 10 µM unless noted.
The next assay has as its system ACHN renal. The settings on record: 10 µM unless noted.
The subject of the next assay is A498 renal. To be noted: 10 µM.
Another assay deals with CCRF-CEM leukemia. The settings on record: 10 µM unless noted.
A further assay has as its system CAKI-1 renal. To be noted: 10 µM unless noted.
Another assay concerns HL-60(TB) leukemia. To be noted: 10 µM unless noted.

Consider `CC1(C)N=C(N)N=C(N)N1c1ccc(CCCCc2ccc(Cl)c(S(=O)(=O)F)c2)c(Cl)c1`, for which the growth was 37.3% in the assay on HCT-15 colon; 16.3% in the assay on HT29 colon; 35.1% in the assay on SNB-75 CNS; 31.6% in the assay on SNB-19 CNS; 28.8% with U251 CNS; 15.1% in the assay with PC-3 prostate. Further, the growth is 10.6% in the assay on SK-MEL-5 melanoma; 13.6% with LOX IMVI melanoma; 58.2% in the assay with SK-MEL-28 melanoma; 38.7% in the assay on SK-MEL-2 melanoma; 45.3% in the assay with EKVX NSCLC; 24.6% in the assay on SN12C renal. Also, the growth in the assay on UO-31 renal was 27.3%; in the assay on TK-10 renal, 41.7%; in the assay with ACHN renal, 28.2%; with A498 renal, 69.6%; with CCRF-CEM leukemia it was 3.5% (active).
For `CC[C@H](C)[C@H](NC(=O)C12C3C4C1C1C2C3C41NC(C)=O)C(=O)N(C)[C@H](C[C@@H](OC(C)=O)c1nc(C(=O)N[C@@H](Cc2ccccc2)C[C@H](C)C(=O)OC)cs1)C(C)C` (stereo partly drawn), the growth was 24.8% with HCT-15 colon; 4.53% (active) with HT29 colon; 38.6% with SNB-75 CNS; 56.1% with SNB-19 CNS; 9.8% (active) with U251 CNS; 11.3% in the assay with PC-3 prostate. Further, the growth in the assay with SK-MEL-5 melanoma was -13.4% (active); in the assay on LOX IMVI melanoma it was 14.9%; in the assay on SK-MEL-28 melanoma, 59.6%; in the assay with SK-MEL-2 melanoma, 49.2%; with EKVX NSCLC, 38.6%; in the assay on SN12C renal, 25.6%. Further, the growth in the assay with UO-31 renal was 59.8%; in the assay with TK-10 renal, 62%; in the assay on ACHN renal it was 36.6%; in the assay with CAKI-1 renal, 74.1%; with A498 renal, -10.4% (active); in the assay on CCRF-CEM leukemia, 12.2%.
`COc1ccc2c(c1)c(-c1nc(-c3c[nH]c4ncccc34)cs1)cn2CCCCN1CCCCC1`: the growth with HCT-15 colon is -76.7% (active); in the assay on HT29 colon, -72.4% (active); in the assay on SNB-75 CNS, -75.4% (active); in the assay on SNB-19 CNS it was -71.1% (active); in the assay with U251 CNS, -75.3% (active); with PC-3 prostate, -79% (active). The growth with SK-MEL-5 melanoma is -81.3% (active); with LOX IMVI melanoma it was -83.1% (active); in the assay with SK-MEL-28 melanoma it was -85.1% (active); in the assay with SK-MEL-2 melanoma, -53.2% (active); with EKVX NSCLC, 49.4%; in the assay on SN12C renal, -75.2% (active). The growth is -16.6% (active) in the assay with TK-10 renal; -92.2% (active) in the assay on ACHN renal; 58.2% with A498 renal; -69.8% (active) in the assay with HL-60(TB) leukemia; -38.7% (active) in the assay on CCRF-CEM leukemia.
On to `COc1ccc2c(c1)c(-c1nc(-c3c[nH]c4ncccc34)cs1)cn2CCN1CCOCC1`, for which the growth in the assay on HCT-15 colon was 31.4%; with HT29 colon, 45.8%; with SNB-75 CNS, 49.7%; in the assay on SNB-19 CNS, 67%; with U251 CNS it was 45.6%; in the assay on PC-3 prostate, 34.1%. Besides, the growth in the assay with SK-MEL-5 melanoma is 25.4%; with LOX IMVI melanoma it was 45.4%; with SK-MEL-28 melanoma, 68.4%; in the assay on SK-MEL-2 melanoma, 61.3%; with EKVX NSCLC it was 37.1%; with SN12C renal, 43.6%. Further, the growth was 15.4% with UO-31 renal; 42.3% in the assay with TK-10 renal; 36.5% in the assay with ACHN renal; 71.7% in the assay on A498 renal; 61% in the assay on HL-60(TB) leukemia; 41.6% in the assay with CCRF-CEM leukemia.
For the compound `OCc1ccc2c(c1)OCO2`, the growth was 104% with HCT-15 colon; 96.4% with HT29 colon; 84.5% with SNB-75 CNS; 104% with SNB-19 CNS; 95.8% in the assay with U251 CNS; 94.3% in the assay on PC-3 prostate. Also, the growth in the assay on SK-MEL-5 melanoma was 102%; in the assay on LOX IMVI melanoma, 95.3%; in the assay with SK-MEL-28 melanoma, 108%; with SK-MEL-2 melanoma, 99.5%; with EKVX NSCLC, 96.3%; in the assay on SN12C renal, 101%. The growth is 88% in the assay with UO-31 renal; 91.7% with TK-10 renal; 104% in the assay on ACHN renal; 93.2% in the assay on CAKI-1 renal; 111% in the assay on A498 renal; 102% in the assay with CCRF-CEM leukemia.
Regarding `COC(=O)[C@@H](C)C[C@H](Cc1ccc2ccccc2c1)NC(=O)c1csc([C@@H](C[C@H](C(C)C)N(C)C(=O)[C@@H](NC(=O)[C@H]2CCCCN2C)C(C)C)OC(C)=O)n1`, the growth was 70.3% in the assay with HCT-15 colon; 1.71% (active) in the assay with HT29 colon; 42.8% in the assay on SNB-75 CNS; 51.8% in the assay on SNB-19 CNS; 22.1% with U251 CNS; 47.3% with PC-3 prostate. Besides, the growth was -21% (active) with SK-MEL-5 melanoma; 28.3% with LOX IMVI melanoma; 68.6% in the assay with SK-MEL-28 melanoma; 57.8% with SK-MEL-2 melanoma; 46.1% with EKVX NSCLC; 33.5% in the assay with SN12C renal. Further, the growth is 23.1% in the assay on UO-31 renal; 28% in the assay with TK-10 renal; 4.23% (active) with ACHN renal; 21.7% in the assay on A498 renal; 9.43% (active) with HL-60(TB) leukemia; 24.2% with CCRF-CEM leukemia.
On to `C=CC[n+]1ccc(-c2cc[n+](CC=C)cc2)cc1`, for which the growth in the assay with HCT-15 colon is 96.4%; with HT29 colon, 29.1%; in the assay on SNB-75 CNS, 92.5%; in the assay on SNB-19 CNS, 111%; in the assay with U251 CNS it was 89.4%; in the assay on PC-3 prostate, 90.9%. Besides, the growth with SK-MEL-5 melanoma was 71.4%; in the assay with LOX IMVI melanoma, 101%; with SK-MEL-28 melanoma, 102%; in the assay on SN12C renal, 103%; in the assay on UO-31 renal, 95%; in the assay with TK-10 renal, 126%. The growth in the assay with ACHN renal is 103%; in the assay with CAKI-1 renal, 94.2%; in the assay on A498 renal it was 100%; in the assay on HL-60(TB) leukemia, 93.3%; in the assay on CCRF-CEM leukemia, 84.7%.
Turning to `C[C@]12CCc3sc(-c4ccccc4O)nc3C1=CC[C@@H]1[C@@H]2CC[C@]2(C)C(=O)CC[C@@H]12`, the growth in the assay with HCT-15 colon was 98%; in the assay with HT29 colon, 104%; with SNB-75 CNS, 95.5%; in the assay with SNB-19 CNS it was 101%; in the assay with U251 CNS, 102%; with PC-3 prostate it was 98.9%. Besides, the growth in the assay with SK-MEL-5 melanoma is 110%; in the assay on LOX IMVI melanoma it was 104%; with SK-MEL-28 melanoma, 113%; in the assay on SK-MEL-2 melanoma, 105%; in the assay with EKVX NSCLC, 99.7%; with SN12C renal, 101%. Moreover, the growth with UO-31 renal was 85.8%; in the assay with TK-10 renal, 104%; in the assay on ACHN renal, 98.8%; in the assay with CAKI-1 renal, 83.5%; with HL-60(TB) leukemia, 103%; with CCRF-CEM leukemia it was 118%.
Regarding `N#C[Se]CCN1C(=O)c2ccccc2C1=O`, the growth with HCT-15 colon was 53.2%; in the assay with HT29 colon it was 13.9%; with SNB-75 CNS, 2.39% (active); in the assay with SNB-19 CNS it was 38%; with U251 CNS, 27.4%; in the assay on PC-3 prostate, 41.8%. The growth in the assay with SK-MEL-5 melanoma was 1.73% (active); in the assay on LOX IMVI melanoma it was 5.83% (active); in the assay with SK-MEL-28 melanoma it was 25.9%; in the assay on SK-MEL-2 melanoma it was 43.7%; in the assay with EKVX NSCLC, 33.8%; in the assay on SN12C renal it was 64.4%. Besides, the growth in the assay on UO-31 renal was 15.9%; with TK-10 renal, 15.3%; in the assay on ACHN renal, 63.2%; in the assay on A498 renal it was -12.5% (active); in the assay on CCRF-CEM leukemia it was 21.1%.
